In PubChem BioAssay AID1839 (Johns Hopkins Ion Channel Center, 2009) one finds signal change vs control minus 3*SD hit threshold (margin above threshold, higher = more increase) data, which are given here for 32 molecules.

Out of some 2,400 compounds screened, about 220 (9.2%) were called active. The sample holds actives, similar compounds and a random draw of the others, so the mix is not that of the screen. A number with no mark means an inactive call.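 Rule for the calls: active = signal change above the mean of dofetilide-free buffer controls plus 3 SD, so a positive margin; inactive = the rest.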

A short description of this test: nonspecific flux effects in parental CHO-K1, confirmation, counter-screen for hERG block protection project, cell-based, CHO-K1 parental line, FluxOR thallium flux (AID 1839).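 Note: compounds applied alone with no dofetilide to cells lacking hERG.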 Conditions: CHO-K1 parental cells, FluxOR thallium flux fluorescence; at 10 µM. (The purpose of a counterscreen is to sort out artefacts and off-target activity.)
On to `CC1CCN(C(=S)NC(=O)c2ccc(C(C)(C)C)cc2)CC1`, for which the signal change vs control minus 3*SD hit threshold (margin above threshold, higher = more increase) was -18%.

With `CCn1c(O)c(N=NC2=NC(=O)CS2)c2cc(C)ccc21`, the signal change vs control minus 3*SD hit threshold (margin above threshold, higher = more increase) was -27.3%.

As to `C=CCN(CC=C)C(=S)NC(=O)c1ccc(OC)cc1`, the signal change vs control minus 3*SD hit threshold (margin above threshold, higher = more increase) was -14.4%.

For the molecule `O=C(NC(=S)Nc1ccccc1)c1cncc(C#Cc2ccccc2)c1`, the signal change vs control minus 3*SD hit threshold (margin above threshold, higher = more increase) was -27.9%.

In the case of `CCC1(C)Cc2c(sc3[nH]c(=S)n(Cc4ccccc4)c(=O)c23)CO1` (configuration not stated), the signal change vs control minus 3*SD hit threshold (margin above threshold, higher = more increase) was 10.6% (active).

As for `CCOC(=O)C1=C(c2ccccc2)NC(=O)NC1c1ccc(OC)c(OC)c1` (configuration not stated), the signal change vs control minus 3*SD hit threshold (margin above threshold, higher = more increase) is -32.6%.

On to `O=C(O)/C=C/C(=O)Nc1ccc(OC(F)(F)F)cc1`, for which the signal change vs control minus 3*SD hit threshold (margin above threshold, higher = more increase) was -22.2%.

As to `O=C(NC(=S)N1CCc2ccccc21)c1ccc(Br)o1`, the signal change vs control minus 3*SD hit threshold (margin above threshold, higher = more increase) was -18.4%.

In the case of `COC(=O)c1c(NS(=O)(=O)Cc2ccccc2)sc2c1CCCC2`, the signal change vs control minus 3*SD hit threshold (margin above threshold, higher = more increase) is -1.7%.

For `Cc1sc2ncnc(SCC(=O)NC(=O)c3cccn3C)c2c1C`, the signal change vs control minus 3*SD hit threshold (margin above threshold, higher = more increase) was -30.1%.

With `Cc1cccc(NC(=S)NC(=O)c2ccc(Br)o2)c1C`, the signal change vs control minus 3*SD hit threshold (margin above threshold, higher = more increase) is -13.6%.

Consider `COc1cccc2sc(Nc3nnc(-c4cccs4)o3)nc12`, for which the signal change vs control minus 3*SD hit threshold (margin above threshold, higher = more increase) is 14.3% (active).

For the molecule `Cc1ccc(C(=O)Sc2cccccc2=O)cc1`, the signal change vs control minus 3*SD hit threshold (margin above threshold, higher = more increase) was -20.3%.

For the molecule `Cc1sc2nc(C(C)C)nc(SCC(=O)NCc3ccco3)c2c1C`, the signal change vs control minus 3*SD hit threshold (margin above threshold, higher = more increase) was -12.6%.

Consider `Cc1cc(NC(=O)/C(C#N)=C/c2ccco2)n(-c2ccccc2)n1`, for which the signal change vs control minus 3*SD hit threshold (margin above threshold, higher = more increase) was -40.7%.

`Cc1ccc(N=Cc2cc(Cl)cc(Cl)c2O)nc1`: the signal change vs control minus 3*SD hit threshold (margin above threshold, higher = more increase) was -26.6%.

For the molecule `CCOc1ccc(C(C)NC(=S)NC2CCCCC2)cc1` (configuration not stated), the signal change vs control minus 3*SD hit threshold (margin above threshold, higher = more increase) was -15.5%.

Consider `O=C(CCc1ccccc1)Nc1nccs1`, for which the signal change vs control minus 3*SD hit threshold (margin above threshold, higher = more increase) is -33.8%.

Consider `O=C1NC(=S)SC1=C1CCCCCC1`, for which the signal change vs control minus 3*SD hit threshold (margin above threshold, higher = more increase) was 26% (active).

On to `Cc1cccc(OCC(=O)NC2CCCc3ccccc32)c1C` (configuration not stated), for which the signal change vs control minus 3*SD hit threshold (margin above threshold, higher = more increase) was -39.9%.

For the molecule `CCOC(=O)N/N=C\c1ccc(-c2cc(Cl)ccc2Cl)o1`, the signal change vs control minus 3*SD hit threshold (margin above threshold, higher = more increase) is -32%.

Regarding `O=C(Nc1nc(=S)ss1)c1ccc(Cl)cc1Cl`, the signal change vs control minus 3*SD hit threshold (margin above threshold, higher = more increase) was 56.5% (active).

In the case of `C/C(=N\NC(=O)c1cc2ccccc2cc1O)c1ccc(C)o1`, the signal change vs control minus 3*SD hit threshold (margin above threshold, higher = more increase) was 3.3% (active).

In the case of `CCNC(=S)Nc1scc(-c2ccccc2)c1C(=O)OCC`, the signal change vs control minus 3*SD hit threshold (margin above threshold, higher = more increase) is -20.8%.

For `CCOC(=O)C1=C(O)/C(=C/c2ccc(OCC(=O)O)c(OC)c2)SC1=Nc1ccc(OCC)cc1`, the signal change vs control minus 3*SD hit threshold (margin above threshold, higher = more increase) is -28.1%.

`CCn1c(O)c(N=NC(=O)CNC(=O)c2ccccc2F)c2ccccc21`: the signal change vs control minus 3*SD hit threshold (margin above threshold, higher = more increase) was -28.7%.

For `C/C(=N\NC(=O)c1ccoc1C)c1cccc2ccccc12`, the signal change vs control minus 3*SD hit threshold (margin above threshold, higher = more increase) was -5.5%.

`CNc1nc(N)nc(OC(C(F)(F)F)C(F)(F)F)n1`: the signal change vs control minus 3*SD hit threshold (margin above threshold, higher = more increase) is -25.1%.

Take `S=c1[nH]cnc2scc(-c3ccc(Cl)cc3)c12`: the signal change vs control minus 3*SD hit threshold (margin above threshold, higher = more increase) is -13.3%.

Turning to `CCCN(CCC)C(=S)NC(=O)c1ccc(Cl)cc1Cl`, the signal change vs control minus 3*SD hit threshold (margin above threshold, higher = more increase) was 27% (active).

Consider `Cc1cc(=O)[nH]c(=S)n1-c1ccccc1`, for which the signal change vs control minus 3*SD hit threshold (margin above threshold, higher = more increase) is -38.5%.

`Cc1ccc(NC(=O)c2cc(NC(=O)/C=C\C(=O)O)ccc2N2CCCCC2)cc1`: the signal change vs control minus 3*SD hit threshold (margin above threshold, higher = more increase) was -12.7%.
